# Data from PubChem BioAssay (NCI).
# “And” between values parts separate entries of the source, which are not always exact repeats. Equal entries are not always repeated. This is part of a sample that, as a whole, favours compounds with a hit. Of some 83,000 tested, about 20% had one in any assay.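 Note: values are percent growth. 100 is the growth of untreated cells, values between 100 and 0 indicate rising inhibition; between -100 and 0 indicates cell death.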 The source made the active and inactive calls. The calls were made as follows: active = growth percent below 10; inactive = the rest.
# Tested on: MDA-MB-468 breast
# Test: NCI-60 one-dose screen, 48 h (100 = growth as untreated, 0 = no growth, -100 = all killed)
# Details: 10 µM unless noted
row,Structure (SMILES),growth
1,Nc1c(-c2nc3ccccc3c(=O)[nH]2)nnn1-c1ccc(Cl)cc1,105% (inactive)
2,COC(=O)[C@]12CC[C@@H](C)[C@H](C)[C@@H]1C1=CC[C@@H]3[C@@]4(C)C[C@@H](O)[C@H](O)[C@@](C)(CO)[C@@H]4[C@H](O)C[C@@]3(C)[C@]1(C)CC2,-53% (active)
3,CCCCCCCCn1ccc2cc(NC(=O)CN3CCN(c4nc(C)cc(Cl)n4)CC3)ccc21,92.8% (inactive)
4,COc1ccc(Sc2[nH]c(C(C)=O)c3ccccc23)cc1,-6.04% (active)
5,C[C@H](NC(=O)[C@@H](C)N)[C@H](Oc1ccc2c(cnn2-c2ccc(F)cc2)c1)c1ccc2c(c1)OCCO2,37.7% (inactive)
6,CCOCC(=O)C(C#N)c1ccc(Cl)c(Cl)c1 (stereo not given),90.9% (inactive)
7,COc1cc(CNC(=O)CCCC/C=C/C(C)C)ccc1OCc1cn(-c2ccc([N+](=O)[O-])cc2)nn1,77.4% (inactive)
8,C=CCn1c(SCC(=O)Nc2cccc(C(=O)/C=C/c3ccc(C)cc3)c2)nc2ccccc2c1=O,76.3% (inactive)
9,CCC(=C(c1ccc(OCCN(CC)CC)cc1)c1ccc(OCCN(CC)CC)cc1)c1ccc(Cl)cc1,-79.1% (active)
10,CC[C@@H](C)/C=C(C)/C=C/C(=O)c1c(O)c(-c2ccc(O)cc2)cn(OC2CC(=O)CCC(C)OC(=O)CC2O)c1=O (stereo not given in full),-29.9% (active)
11,CC1(C)CC[C@]2(C(=O)NCC#CCN3CCOCC3)CC[C@]3(C)C(=CC[C@@H]4[C@@]5(C)Cc6c([nH]c7ccccc67)C(C)(C)[C@@H]5CC[C@]43C)[C@@H]2C1,90.8% (inactive)
12,COc1cc(/C=C2\CN(C)C/C(=C\c3cc(CN4CCCC4)c(O)c(OC)c3)C2=O)cc(CN2CCCC2)c1O,41.8% (inactive)
13,CCOC(=O)c1ccc2c(c1)nc(-c1ccccc1)n2C1CCCCC1,118% (inactive)
14,O=C(Nc1ccc(F)cc1F)c1cc(Br)ccc1O,-19.6% (active)
15,N/C(=N\c1nc2c(Br)cccc2s1)C(Br)Br,-58.8% (active)
16,CCCCCc1ccc(S(=O)(=O)N(C(C)=O)c2cccc(-c3csc(N(CCN4CCN(C)CC4)C(C)=O)n3)c2)cc1,-10.9% (active)
17,CC(=O)N1C(=S)NC(=O)C1Cn1c(-c2ccccc2)nc2ccccc21 (stereo not given),96.8% (inactive)
18,NS(=O)(=O)Oc1ccc(-c2ccc3sccc3c2)cc1,87.1% (inactive)

row,Structure (SMILES),growth
1,Nc1n[nH]c2ccc([C@@H]3Nc4c(F)cc5[nH]ncc5c4[C@H]4C5CCC(C5)[C@@H]34)cc12 (stereo not given in full),-4.88% (active)
2,CNCCCn1c2c(c3ccc(F)cc3c1=O)C(=O)c1cc(OC)cnc1-2,-47.6% (active)
3,CC(=O)Nc1cccc2cc(O)ccc12,112% (inactive) and 101% (inactive) and 110% (inactive)
4,CCCCCN(CCCCC)CCC[C@@H](C)[C@H]1CC[C@H]2[C@@H]3[C@H](OCCCN)C[C@@H]4C[C@H](OCCCN)CC[C@]4(C)[C@H]3C[C@H](OCCCN)[C@]12C,71.1% (inactive)
5,CCOC(=O)c1ccc(NC(=O)NC2=NCCS2)cc1,29.6% (inactive)
6,CCCCC(=O)Nc1ncc(Cc2ccccc2Cl)s1,14.1% (inactive)
7,CCOC(=O)c1c(C)nc(C)c(C(=O)OCC)c1-c1cccnc1,94.8% (inactive)
8,C[C@]12CCC(=O)C[C@H]1CC[C@@H]1[C@@H]2CC[C@@]2(C)[C@H]1CC[C@]2(O)C(=O)CO,99.8% (inactive)
9,CC(C)(C)c1ccc(S(=O)(=O)N[C@H]2CC[C@H]3[C@@H]4CCc5cc(OS(=O)(=O)O)ccc5[C@H]4CC[C@]23C)cc1,58.6% (inactive)
10,CCN1C2CCC1/C(=C\c1ccc(F)cc1)C(=O)/C2=C/c1ccc(F)cc1,11.1% (inactive)
11,C=CCN(/C=C/CN(CC=C)CC=C)CC=C,99.3% (inactive)
12,CCC(C)(O)CCC(C)(O)CC (stereo not given),106% (inactive)
13,Cc1ccc2c(C)c3c(ccc4ccccc43)c[n+]2c1,-42.1% (active)
14,CCOC(=O)c1c(/C=C/C(=O)O)nc2ccccc2c1/C=C/c1ccccc1,7.2% (active)
15,C/C=C(/C)C(=O)OC1C=C(CO)C(=O)C(OC(=O)/C(C)=C\C)C1C(C)C (stereo not given),-50.9% (active)
16,Clc1ccc2c(c1)N(c1ncnc3ccc(-c4cnc5[nH]ncc5c4)cc13)CC2,3.65% (active)
17,Cc1nn(-c2ccc(F)cc2)c2ncnc(Nc3ccc(NC(=O)Nc4ccc(Cl)c(C(F)(F)F)c4)cc3)c12,-2.58% (active)
